This passage reports AC50 and activity, negative = inhibition results from PubChem BioAssay AID1851 (National Center for Advancing Translational Sciences (NCATS), 2009).

About 2,600 (16%) of roughly 16,000 compounds were called active. Not shown: some 20% with an inconclusive outcome. Not all results are given here. Values without a mark were called inactive. The call rests on the fitted dose curve; in most records, active means well fitted curve in the direction sought with a large enough effect; inconclusive means small, poorly fitted or top-dose-only effect, or effect the other way; inactive means no such curve, though single readings can be large or run the other way.
On the % scale 0 is the no-effect control and ±100 the full control effect.

In this assay the target is Cytochrome P450 2D6 (Homo sapiens) (UniProt P10635). As to the kind of experiment: Cytochrome panel assay with activity outcomes. Particulars: recombinant CYP, pro-luciferin dealkylation, luminescence, p450-cyp2d6; series mostly up to 57.1 µM.
Sequence of Cytochrome P450 2D6 (Homo sapiens) (P10635 whole entry, looked up): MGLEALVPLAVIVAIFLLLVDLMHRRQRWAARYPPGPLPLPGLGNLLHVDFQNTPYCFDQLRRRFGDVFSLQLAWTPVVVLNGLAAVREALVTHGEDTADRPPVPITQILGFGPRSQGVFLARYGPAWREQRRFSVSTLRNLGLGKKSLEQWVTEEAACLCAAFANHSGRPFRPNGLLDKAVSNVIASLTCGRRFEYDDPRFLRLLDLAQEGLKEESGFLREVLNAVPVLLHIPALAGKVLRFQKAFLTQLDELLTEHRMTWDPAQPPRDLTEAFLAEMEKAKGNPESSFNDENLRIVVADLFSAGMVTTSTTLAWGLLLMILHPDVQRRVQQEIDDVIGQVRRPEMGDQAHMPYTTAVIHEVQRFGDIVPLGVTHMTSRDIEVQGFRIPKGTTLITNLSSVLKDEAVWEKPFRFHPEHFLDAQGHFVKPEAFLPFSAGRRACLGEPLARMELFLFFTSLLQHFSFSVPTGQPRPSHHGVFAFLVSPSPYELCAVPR
With `Cn1c(=O)c2[nH]c(-c3ccccc3)nc2n(C)c1=O`, the AC50 (commonly the concentration at which the activity in the assay is half-maximal) is “inactive”.

Consider `Cn1cnc([N+](=O)[O-])c1Sc1nc(N)nc2c1ncn2Cc1ccccc1`, for which the activity, negative = inhibition is 15.1% [at 11.4 µM].

Consider `COc1ccccc1-c1nc(N(C)C)c2ccccc2n1`, for which the AC50 was 3.16 µM (active).

For `CCCCOc1ccc(C(=O)N/C(=C\c2cccc([N+](=O)[O-])c2)C(=O)OCCC)cc1`, the AC50 result is “inactive”.

As for `COCCNC(=O)COc1ccc(OCCNC[C@@H](O)COc2ccccc2)cc1`, the AC50 was 5.01 µM (active).

For `O=C(Nc1cccc(C(=O)Nc2ccc(S(=O)(=O)O)c3cc(S(=O)(=O)O)cc(S(=O)(=O)O)c23)c1)Nc1cccc(C(=O)Nc2ccc(S(=O)(=O)O)c3cc(S(=O)(=O)O)cc(S(=O)(=O)O)c23)c1`, the AC50 entry was “inactive”.

On to `Cc1nn(-c2ccccc2)c(-c2ccccc2)c1C(=O)O`, for which the AC50 result is “inactive”.

As to `CN1CCN(c2ncncc2-c2ccc(N(C)C)cc2)CC1`, the AC50 was 10 µM (active).

Take `COc1ccc(-c2nc3cnc(N4CCNCC4)nc3n(Cc3cccs3)c2=O)cc1`: the AC50 entry is “inactive”.

In the case of `CN1CCN(c2ncc3nc(-c4ccc(Cl)cc4)c(=O)n(Cc4cccs4)c3n2)CC1`, the AC50 result was “inactive”.

With `CCOc1cc2c(C)cc(=O)oc2cc1Cl`, the AC50 entry was “inactive”.

`CCn1cc(C(=O)O)c(=O)c2cc(F)c(N3CCN[C@@H](C)C3)c(F)c21`: the AC50 entry was “inactive”.

Turning to `O=C1CCCC=C1[C@H](O)c1ccc([N+](=O)[O-])cc1`, the activity, negative = inhibition is -11.2% [at 11.4 µM].

For `COc1cccc(CNCCc2c[nH]c3ccccc23)c1OCc1ccccc1F`, the AC50 was 0.282 µM (active).

In the case of `C(/C=C/c1ccco1)=N/N1CCN(c2ccccc2)CC1`, the AC50 entry was “inactive”.

`COCC(=O)N1CCC2(CCCN(C(=O)Nc3ccccc3)C2)CC1`: the AC50 result was “inactive”.

Consider `Cc1ccc(C)c(C(=O)CN2C3=NCCCN3c3ccccc32)c1`, for which the AC50 is 0.01 µM (active).

Take `N#Cc1ccc(-c2ccc(F)cc2)nc1Sc1ccccc1`: the AC50 entry was “inactive”.

In the case of `Cc1nn(C(=O)c2ccco2)c(C)c1Sc1ccc(Br)cc1`, the AC50 result was “inactive”.

In the case of `Cc1cc(NC(=O)CSc2nc3ccsc3c(=O)n2CCCCC(=O)O)no1`, the AC50 entry is “inactive”.

In the case of `Oc1ccccc1C(Sc1nc2ccccc2s1)Sc1nc2ccccc2s1`, the activity, negative = inhibition was -20.9% [at 11.4 µM].

Take `COc1ccc(/C(O)=C2\C(=O)C(=O)N(c3cc(C)on3)C2c2ccc(OC)c(OC)c2)cc1OC` (stereo not given): the AC50 result was “inactive”.

On to `CSc1nc2ccc3nc(NC(=O)c4cccs4)sc3c2s1`, for which the AC50 result is “inactive”.

Consider `C=CCSc1nc2c(sc3nc(C)cc(C)c32)c(=O)[nH]1`, for which the AC50 entry is “inactive”.

With `CCCc1cc(=O)oc2cc(OCC(=O)N3CCc4ccccc43)ccc12`, the AC50 result is “inactive”.
